# Measurements reported in PubChem BioAssay (NCI).
# About 83,000 compounds went through this panel and 20% of them were active in at least one assay; those are over-represented in the sample as a whole.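 Assay: single dose, 48 h. Readout: percent growth (0 = no net growth; negative = cell death). Active: <10.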 A number with no mark means an inactive call. The source made the active and inactive calls.
# Legend:
# Test in all cases: NCI-60 one-dose screen, 48 h (100 = growth as untreated, 0 = no growth, -100 = all killed)
# Details in all cases: 10 µM unless noted
# [1] = test system: NCI-H23 lung
# [2] = test system: NCI-H226 lung
# [3] = test system: NCI-H322M lung
# [4] = test system: HOP-62 NSCLC
# [5] = test system: NCI-H460 lung
# [6] = test system: NCI-H522 lung
# [7] = test system: A549/ATCC NSCLC
# [8] = test system: 786-0 renal
# [9] = test system: COLO 205 colon
# [10] = test system: DU-145 prostate
# [11] = test system: K-562 leukemia
# [12] = test system: MALME-3M melanoma
# [13] = test system: MDA-MB-231 breast
# [14] = test system: RXF 393 renal
# [15] = test system: SF-268 CNS
# [16] = test system: SF-295 CNS
# [17] = test system: SF-539 CNS
# [18] = test system: UACC-257 melanoma
# [19] = test system: M14 melanoma
Compound,growth [1],growth [2],growth [3],growth [4],growth [5],growth [6],growth [7],growth [8],growth [9],growth [10],growth [11],growth [12],growth [13],growth [14],growth [15],growth [16],growth [17],growth [18],growth [19]
Cc1ccc(S(=O)(=O)c2nc(S(=O)(=O)c3ccc(C)cc3)c(Cl)s2)cc1,36.8%,1.5% (active),89.7%,105%,41.5%,-89.5% (active),92.8%,-49.6% (active),-78.6% (active),-22.5% (active),5.15% (active),-90.4% (active),-54.5% (active),-76.9% (active),108%,94%,-62% (active),67.2%,23.7%
COc1ccc2c(c1)C(=N/N=C(\C)c1ccc(OC)c(S(N)(=O)=O)c1)C(=O)N2,94.1%,89.3%,94%,89.1%,101%,84%,94%,97.9%,98.7%,105%,103%,93.7%,75.1%,80.4%,97.5%,86.4%,86.8%,96.7%,92.4%
CN(C)CCn1c2ccccc2c2nc3cc(C(F)(F)F)ccc3nc21,34.6%,53.2%,40.3%,38.8%,8.31% (active),30.7%,21.7%,32.9%,14%,31.4%,19.3%,25.9%,37.2%,42.7%,52.4%,27.9%,26.3%,45.1%,40.7%
Cn1cc(-c2cc3nc(-c4cn(C)c5ncccc45)cc(N)n3n2)c2cc(Cl)ccc21,-66.6% (active),1.56% (active),-19.8% (active),-94.2% (active),-70% (active),-85.1% (active),-4.13% (active),-90.4% (active),-93.7% (active),-15% (active),-51.3% (active),-97.4% (active),-96.2% (active),-84.2% (active),-45% (active),-81.5% (active),-98.5% (active),-76.5% (active),-90.8% (active)
